From PubChem BioAssay (NCATS)
Inconclusive results are not listed. The source made the active and inactive calls. Calls follow the shape of the dose curve; as a rule, active = well fitted curve in the direction sought with a large enough effect; inconclusive = small, poorly fitted or top-dose-only effect, or another doubt; inactive = no such curve, though single readings can be large; an effect the other way counts as inactive or inconclusive. Where a SMILES comes first, the peptide text is derived from it.

Legend:
[1] = tested on: HACAT; experiment: qHTS assay to identify novel small-molecules to repurpose for Merkel cell carcinoma treatment (AID 1296009); conditions: MCC and control cell lines, CellTiter-Glo viability, 72 h; at 44.8 µM (top of the series) unless noted; also: nearly all actives have a fitted effect of over 60% in size
How it was run: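 Cell viability measured by CellTiter-Glo following 72 hr compound treatment at 37 degree celsius, with NPC and MIPE libraries tested in 8- and 11-point concentration series.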

[2] = tested on: C33A; experiment: Primary qHTS to identify gynecologic anti-cancer compounds using libraries of approved drugs and bioactive compounds (AID 1345084); conditions: Gynecologic cancer cell panel viability, ATPlite luminescence, 48 h; series mostly up to 57.5 µM; also: nearly all actives have a fitted effect of over 55% in size
How it was run: (§1)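 Cells, 1,000 per well, plated 16 h, then exposed 48 h at 37 C to compounds. Viability by ATPlite luminescence after 15 min at room temperature.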

[3] = tested on: CAOV3; experiment: as above; conditions: Gynecologic cancer cell panel viability, ATPlite luminescence, 48 h; series mostly up to 57.5 µM
How it was run: as §1

[4] = tested on: CASKI; experiment: as above; conditions: Gynecologic cancer cell panel viability, ATPlite luminescence, 48 h; series mostly up to 57.5 µM
How it was run: as §1

[5] = tested on: Es-2; experiment: as above; conditions: Gynecologic cancer cell panel viability, ATPlite luminescence, 48 h; series mostly up to 57.5 µM
How it was run: as §1

[6] = tested on: HeLa; experiment: as above; conditions: Gynecologic cancer cell panel viability, ATPlite luminescence, 48 h; series mostly up to 57.5 µM
How it was run: as §1

[7] = tested on: Hek293T; experiment: as above; conditions: Gynecologic cancer cell panel viability, ATPlite luminescence, 48 h, control line for the selectivity index; series mostly up to 57.5 µM
How it was run: as §1

[8] = tested on: JEG-3; experiment: as above; conditions: Gynecologic cancer cell panel viability, ATPlite luminescence, 48 h; series mostly up to 57.5 µM
How it was run: as §1

[9] = tested on: OV90; experiment: as above; conditions: Gynecologic cancer cell panel viability, ATPlite luminescence, 48 h; series mostly up to 57.5 µM
How it was run: as §1

[10] = tested on: PA-1; experiment: as above; conditions: Gynecologic cancer cell panel viability, ATPlite luminescence, 48 h; series mostly up to 57.5 µM
How it was run: as §1

[11] = tested on: SKOV3; experiment: as above; conditions: Gynecologic cancer cell panel viability, ATPlite luminescence, 48 h; series mostly up to 57.5 µM
How it was run: as §1

[12] = tested on: Tov-21-G; experiment: as above; conditions: Gynecologic cancer cell panel viability, ATPlite luminescence, 48 h; series mostly up to 57.5 µM
How it was run: as §1

[13] = tested on: Tov112D; experiment: as above; conditions: Gynecologic cancer cell panel viability, ATPlite luminescence, 48 h; series mostly up to 57.5 µM
How it was run: as §1

Measured: Potency

CCCC(=O)Nc1cccc(NC(=O)c2ccccc2Br)c1
inactive: [1] | [2] | [3] | [4] | [5] | [6] | [7] | [8] | [9] | [10] | [11] | [12] | [13]

COc1cc(/C=C/c2ccccc2)c(C(=O)O)c(O)c1CC=C(C)C
inactive: [1] | [2] | [3] | [4] | [5] | [6] | [7] | [8] | [9] | [10] | [11] | [12] | [13]

C/C=C(\C)C(=O)O[C@H]1C=CC(=O)O[C@H]1/C=C/[C@H](O)[C@@H](C)O
inactive: [1] | [2] | [3] | [4] | [5] | [6] | [7] | [8] | [9] | [10] | [11] | [12] | [13]

CC(=O)O[C@H]1C[C@@H](O)C(C)(C)C2C[C@@H](OC(C)=O)[C@@]3(C)C4=CCC(C(CO)CC(O)C5OC5(C)C)[C@]4(C)CCC3[C@]21C (some centres not stated)
inactive: [1] inactive [at 17.4 µM] | [2] | [3] | [4] | [5] | [6] | [7] | [8] | [9] | [10] | [11] | [12] | [13]

OCC1=C[C@@H](O)[C@@H]2C=CO[C@@H](O[C@@H]3O[C@H](CO)[C@@H](O)[C@H](O)[C@H]3O)[C@H]12
inactive: [1] | [2] | [3] | [4] | [5] | [6] | [7] | [8] | [9] | [10] | [11] | [12] | [13]

CCOc1nc2c(N)ncnc2n1CC
inactive: [1] | [2] | [3] | [4] | [5] | [6] | [7] | [8] | [9] | [10] | [11] | [12] | [13]

Cc1cn(-c2cc(NC(=O)c3ccc(C)c(Nc4nccc(-c5cnccn5)n4)c3)cc(C(F)(F)F)c2)cn1
inactive: [1] | [2] | [3] | [4] | [5] | [6] | [7] | [8] | [9] | [10] | [11] | [12] | [13]

On1ncc(C2CCNCC2)c1-c1cccc(-c2ccccc2)c1
inactive: [1] | [2] | [3] | [4] | [5] | [6] | [7] | [8] | [9] | [10] | [11] | [12] | [13]

CC1CC(=O)[C@]2(O)C(C(=O)OCCc3ccc(O)c(O)c3)=CO[C@@H](O[C@@H]3O[C@H](CO)[C@@H](O)[C@H](O)[C@H]3O)[C@H]12 (some centres not stated)
inactive: [1] inactive [at 17.4 µM] | [2] | [3] | [4] | [5] | [6] | [7] | [8] | [9] | [10] | [11] | [12] | [13]

C[C@@H]1O[C@@H](OC[C@H]2O[C@@H](OCc3ccccc3)[C@H](O)[C@@H](O)[C@@H]2O)[C@H](O)[C@H](O)[C@H]1O
inactive: [1] inactive [at 17.4 µM] | [2] | [3] | [4] | [5] | [6] | [7] | [8] | [9] | [10] | [11] | [12] | [13]

OC[C@@]1(O)CO[C@H](OC[C@H]2O[C@@H](OCCc3ccccc3)[C@H](O)[C@@H](O)[C@@H]2O)[C@@H]1O
inactive: [1] inactive [at 17.4 µM] | [2] | [3] | [4] | [5] | [6] | [7] | [8] | [9] | [10] | [11] | [12] | [13]

COc1ccc(NC(=O)c2ccc(-c3ccc(C(N)=O)cc3C)cc2)cc1N1CCN(C)CC1
inactive: [1] | [2] | [3] | [4] | [5] | [6] | [7] | [8] | [9] | [10] | [11] | [12] | [13]

CCC(=O)N1CCc2cc(OC)c(O)cc2C1
inactive: [1] | [2] | [3] | [4] | [5] | [6] | [7] | [8] | [9] | [10] | [11] | [12] | [13]

CC(C)C1NC(=O)CNC(=O)C2CCCN2C(=O)C(Cc2c[nH]c3ccccc23)NC(=O)CNC(=O)C(Cc2ccc(O)cc2)NC(=O)CNC1=O (configuration not stated) (cyclo(GVGYGWP); configuration not given here)
inactive: [1] inactive [at 17.4 µM] | [2] | [3] | [4] | [5] | [6] | [7] | [8] | [9] | [10] | [11] | [12] | [13]
